Results on 27 compounds are retold here after PubChem BioAssay (NCATS).

Assay [1] has as its target Rap guanine nucleotide exchange factor 3 (Homo sapiens) (UniProt O95398). Briefly: Confirmatory qHTS for agonist of cAMP-regulated guanine nucleotide exchange factor 3 (EPAC1) (AID 1645881).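 Further: EPAC1 catalysed release of BODIPY-GDP from Rap1B seen as fluorescence loss; 100% = effect of cAMP agonist control; nearly all actives have a fitted effect of over 75% in size.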
Assay [2] deals with Rap guanine nucleotide exchange factor 4 (Homo sapiens) (UniProt Q8WZA2). Briefly: Confirmatory qHTS for agonist of cAMP-regulated guanine nucleotide exchange factor 4 (EPAC2) (AID 1645884).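 Further: nucleotide exchange releases bodipy-GDP from Rap1 and this lowers its fluorescence; on the % scale 0 is the no-effect control and ±100 the full control effect; nearly all actives have a fitted effect of over 65% in size.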
Chain of Rap guanine nucleotide exchange factor 4 (Homo sapiens) (Q8WZA2 whole entry, looked up): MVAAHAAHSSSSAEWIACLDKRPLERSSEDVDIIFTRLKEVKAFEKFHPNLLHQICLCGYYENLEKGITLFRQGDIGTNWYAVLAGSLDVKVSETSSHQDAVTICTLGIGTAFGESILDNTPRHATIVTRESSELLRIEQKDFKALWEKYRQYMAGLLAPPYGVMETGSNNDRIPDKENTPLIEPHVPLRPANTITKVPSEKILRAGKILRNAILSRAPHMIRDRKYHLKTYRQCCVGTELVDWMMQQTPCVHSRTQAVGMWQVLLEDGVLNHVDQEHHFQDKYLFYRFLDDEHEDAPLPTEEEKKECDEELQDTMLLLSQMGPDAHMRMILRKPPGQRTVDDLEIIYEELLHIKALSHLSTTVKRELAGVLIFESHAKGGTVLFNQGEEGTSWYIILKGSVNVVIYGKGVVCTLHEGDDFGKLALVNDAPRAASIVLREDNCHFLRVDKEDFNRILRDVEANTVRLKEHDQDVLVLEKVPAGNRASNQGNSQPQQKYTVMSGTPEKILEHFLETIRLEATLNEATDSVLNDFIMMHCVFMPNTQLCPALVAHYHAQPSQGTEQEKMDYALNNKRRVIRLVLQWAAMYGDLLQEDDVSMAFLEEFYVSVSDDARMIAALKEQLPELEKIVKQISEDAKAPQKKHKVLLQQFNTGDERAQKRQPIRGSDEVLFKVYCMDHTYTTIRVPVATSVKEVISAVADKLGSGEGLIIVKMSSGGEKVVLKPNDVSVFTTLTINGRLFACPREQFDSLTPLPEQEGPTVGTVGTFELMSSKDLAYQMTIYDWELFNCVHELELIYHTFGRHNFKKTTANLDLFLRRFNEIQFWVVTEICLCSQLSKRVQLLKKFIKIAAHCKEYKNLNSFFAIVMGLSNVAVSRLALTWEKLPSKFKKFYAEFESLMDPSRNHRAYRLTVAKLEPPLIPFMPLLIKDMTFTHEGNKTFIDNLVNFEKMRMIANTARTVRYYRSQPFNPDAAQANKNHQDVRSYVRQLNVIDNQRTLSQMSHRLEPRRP
Assay [3] has the same target. Briefly: Confirmatory qHTS for antagonist of cAMP-regulated guanine nucleotide exchange factor 4 (EPAC2) (AID 1645885). Further: nearly all actives have a fitted effect of over 25% in size. Further: potency means the concentration at half of the fitted maximal effect. On activity change, negative = inhibition: on the % scale 0 is the no-effect control and ±100 the full control effect.
Assay [4] deals with Rap guanine nucleotide exchange factor 3 (Homo sapiens) (UniProt O95398). Kind of assay: Counterscreen qHTS for antagonist of cAMP-regulated guanine nucleotide exchange factor 3 (EPAC1) (AID 1645888).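 Further: fluorescence loss as bound BODIPY-GDP is released from Rap1B; % of control where 0% means no effect.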 The method in brief:
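Rap1B–BODIPY-GDP (250 nM) with 50 uM GDP; compounds pin-transferred to 9.74 nM–152 uM final (activator) or from 7.32 nM upwards (inhibitor). Fluorescence Ex/Em 480/540 nm read at 5 and 30 min, then after adding cAMP or buffer, at room temperature.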

Results filed as inconclusive are left out. Values without a mark were called inactive. Calls of active or inactive are those of the source. The call rests on the fitted dose curve; in most records, active means well fitted curve in the direction sought with a large enough effect; inconclusive means small, poorly fitted or top-dose-only effect, or another doubt; inactive means no such curve, though single readings can be large; an effect the other way counts as inactive or inconclusive.

Chain of Rap guanine nucleotide exchange factor 3 (Homo sapiens) (O95398 whole entry, looked up): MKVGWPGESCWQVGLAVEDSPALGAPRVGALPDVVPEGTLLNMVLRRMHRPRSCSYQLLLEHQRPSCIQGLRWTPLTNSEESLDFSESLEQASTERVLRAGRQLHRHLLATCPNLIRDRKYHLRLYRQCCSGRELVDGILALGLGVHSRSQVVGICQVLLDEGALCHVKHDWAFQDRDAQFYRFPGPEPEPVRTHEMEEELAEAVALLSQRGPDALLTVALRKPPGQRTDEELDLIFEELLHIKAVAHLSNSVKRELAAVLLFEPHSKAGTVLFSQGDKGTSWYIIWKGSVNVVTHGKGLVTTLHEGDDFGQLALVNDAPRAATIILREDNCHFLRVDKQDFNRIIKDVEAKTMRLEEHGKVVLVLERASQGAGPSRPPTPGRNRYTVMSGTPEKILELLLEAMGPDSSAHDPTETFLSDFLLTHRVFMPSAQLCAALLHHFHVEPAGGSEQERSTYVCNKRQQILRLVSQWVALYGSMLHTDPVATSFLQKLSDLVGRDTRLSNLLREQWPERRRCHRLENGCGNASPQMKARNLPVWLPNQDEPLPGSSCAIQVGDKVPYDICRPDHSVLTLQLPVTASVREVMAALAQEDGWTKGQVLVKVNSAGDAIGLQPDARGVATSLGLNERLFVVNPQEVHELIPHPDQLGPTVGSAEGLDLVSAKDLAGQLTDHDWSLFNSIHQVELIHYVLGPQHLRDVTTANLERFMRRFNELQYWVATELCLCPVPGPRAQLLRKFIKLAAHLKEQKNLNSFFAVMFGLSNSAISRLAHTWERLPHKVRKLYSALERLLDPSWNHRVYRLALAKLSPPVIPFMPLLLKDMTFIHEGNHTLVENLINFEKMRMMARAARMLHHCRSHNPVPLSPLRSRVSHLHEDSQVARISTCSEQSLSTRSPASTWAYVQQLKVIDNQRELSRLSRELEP

Take `COc1cc(C2CC(=O)Oc3cc(C)c(Br)c(C)c32)cc(OC)c1OC` (stereo not drawn): the Potency result in assay [1] and in assay [3] was “inactive” in each case. Also, the activation in assay [2] was 16.3% [at 17.1 µM, percent relative to cAMP agonist control]. Moreover, the activity change, negative = inhibition in assay [4] is -6.95% [at 30.8 µM].
As for `CCc1nc2c(OCc3ccc(C(=O)OC)cc3)cccn2c1N(C)C(=O)c1ccc(C)cc1`, the Potency result in assay [1], in assay [2], in assay [3] and in assay [4] was “inactive” each time.
Take `O=C(NCc1ccccc1)C(c1ccccc1)n1c(=O)c(-c2ccco2)nc2ccccc21` (stereo not drawn): the Potency entry in assay [1] and in assay [3] was “inactive” in each case. Moreover, the activation in assay [2] was 3.56% [at 17.1 µM, percent relative to cAMP agonist control]. Besides, the activity change, negative = inhibition in assay [4] was 5.07% [at 30.8 µM].
On to `Cc1ccc(Nc2nnc(-c3ccc(C)c(S(N)(=O)=O)c3)c3ccccc23)cc1`, for which the Potency entry in assay [1], in assay [2] and in assay [4] was “inactive” throughout. Besides, in assay [3], the outcome is “inactive [at 12.7 µM]”.
As for `O=C1C(Cl)=C(NCCc2ccccc2)C(=O)c2ccccc21`, the Potency entry in assay [1], in assay [2], in assay [3] and in assay [4] was “inactive” in each case.
Consider `CCc1ccccc1OCC(=O)NCC1COc2ccccc2O1` (stereo not drawn), for which the Potency result in assay [1], in assay [2], in assay [3] and in assay [4] was “inactive” in each case.
For the compound `O=C(COc1ccccc1-c1ccccc1)NCc1ccco1`, the Potency entry in assay [1], in assay [2] and in assay [4] was “inactive” each time. Besides, the outcome in assay [3] was “inactive [at 12.7 µM]”.
In the case of `N#Cc1c(NC(=O)CSc2ncnc3sccc23)oc(-c2ccco2)c1-c1ccco1`, the Potency entry in assay [1], in assay [2] and in assay [4] was “inactive” throughout. Further, the Potency in assay [3] is 84.9 µM (active).
As to `CCOc1ccccc1Oc1ncnc2c1oc1ccccc12`, the Potency entry in assay [1], in assay [2] and in assay [4] was “inactive” throughout. Besides, the outcome in assay [3] is “inactive [at 12.7 µM]”.
Turning to `CCC(=O)NC(c1ccc(OC)cc1)c1c(O)ccc2ccccc12` (stereo not drawn), the Potency result in assay [1], in assay [2], in assay [3] and in assay [4] was “inactive” each time.
As for `O=C(OCC1OC(n2ncc(=O)[nH]c2=O)C(OC(=O)c2ccccc2)C1OC(=O)c1ccccc1)c1ccccc1` (stereo not drawn), the Potency entry in assay [1] and in assay [3] was “inactive” in each case. Also, the activation in assay [2] was 0.888% [at 17.1 µM, percent relative to cAMP agonist control]. In addition, the activity change, negative = inhibition in assay [4] is -8.49% [at 30.8 µM].
As to `Clc1cccc(Cc2c(-c3ccco3)nc3ccc(Br)cn23)c1`, the Potency entry in assay [1] and in assay [3] was “inactive” each time. The activation in assay [2] was 2.6% [at 17.1 µM, percent relative to cAMP agonist control]. Moreover, the activity change, negative = inhibition in assay [4] is -13.4% [at 30.8 µM].
For the compound `Cc1ccc(-c2nc3ccc(Br)cn3c2Cc2ccccc2)cc1`, the Potency entry in assay [1], in assay [2], in assay [3] and in assay [4] was “inactive” each time.
On to `COc1ccccc1NC(=O)c1ccccc1NS(=O)(=O)c1cccs1`, for which the Potency result in assay [1], in assay [2], in assay [3] and in assay [4] was “inactive” each time.
Turning to `CCC1=NN2C(=N)/C(=C/c3ccc(OS(=O)(=O)c4ccccc4)cc3)C(=O)N=C2S1`, the Potency result in assay [1], in assay [2], in assay [3] and in assay [4] was “inactive” in each case.
As to `Cc1cc(C)cc(-n2ccnc2SCC(=O)Nc2ccc3c(c2)OCO3)c1`, the Potency result in assay [1], in assay [2], in assay [3] and in assay [4] was “inactive” in each case.
`COc1ccc(C2C=C(c3ccc(Br)cc3)Nc3nnnn32)c(OC)c1` (stereo not drawn): the Potency result in assay [1], in assay [2], in assay [3] and in assay [4] was “inactive” each time.
Turning to `Cc1cccc([C@H]2[C@@H]3C=CCC[C@@H]3C(=O)N2Cc2ccccc2)c1`, the Potency entry in assay [1], in assay [2] and in assay [4] was “inactive” throughout. The Potency in assay [3] is 42.6 µM (active).
Turning to `CC(C)Oc1cccc(C(=O)Nc2ccc3oc(-c4cccc(Cl)c4)nc3c2)c1`, the Potency result in assay [1], in assay [2], in assay [3] and in assay [4] was “inactive” each time.
Regarding `CCc1nc2c(OCc3ccc(OC(F)F)cc3)cccn2c1N(C)C(=O)c1cccs1`, the Potency result in assay [1], in assay [2], in assay [3] and in assay [4] was “inactive” throughout.
As to `COc1ccc(-c2cc(C(F)(F)F)c3c(n2)sc2c(O)cc(=O)[nH]c23)c(OC)c1`, the Potency entry in assay [1], in assay [2], in assay [3] and in assay [4] was “inactive” in each case.
As for `N#CCCN(CCC#N)S(=O)(=O)c1ccc(C(=O)Nc2nnc(C3=COCCO3)o2)cc1`, the Potency result in assay [1], in assay [2], in assay [3] and in assay [4] was “inactive” each time.
On to `O=C(Nc1ccc(S(=O)(=O)Nc2nccs2)cc1)c1cc(-c2ccccn2)nc2ccccc12`, for which the Potency entry in assay [1] and in assay [3] was “inactive” each time. In addition, the activation in assay [2] was 4.2% [at 17.1 µM, percent relative to cAMP agonist control]. Besides, the activity change, negative = inhibition in assay [4] is -7.32% [at 30.8 µM].
With `Cc1ccc(O)c(-c2n[nH]c3c2C(c2ccc(F)cc2)N(Cc2ccco2)C3=O)c1` (stereo not drawn), the Potency result in assay [1], in assay [2], in assay [3] and in assay [4] was “inactive” throughout.
For the compound `CCOC(=O)Cc1cc(=O)n2[nH]c(-c3ccccc3)c(-c3ccccc3)c2n1`, the Potency result in assay [1], in assay [2], in assay [3] and in assay [4] was “inactive” throughout.
For `CCc1ccc2occ(CC(=O)Nc3ccc(C)c(C)c3)c2c1`, the Potency entry in assay [1], in assay [2], in assay [3] and in assay [4] was “inactive” in each case.
On to `N#CCC(=O)N/N=C/c1coc2ccccc2c1=O`, for which the Potency entry in assay [1], in assay [2], in assay [3] and in assay [4] was “inactive” each time.
